Screening results deposited in PubChem BioAssay by National Center for Advancing Translational Sciences (NCATS).
Cycloheximide cs – Cycloheximide Counterscreen for Small Molecule Inhibitors of Shiga Toxin; 300,000 tested, 12% active; cell reporter, cycloheximide protein synthesis inhibition counterscreen; max response, %; in the data active = max response mostly above about 13%, no sharp cut-off; inactive = mostly below about 14%; note: read at 38.3 µM for the half of the compounds with a filed dose; 0% is about no effect
Pf growth 96h – Primary qHTS for delayed death inhibitors of the malarial parasite plastid, 96 hour incubation. AID 504834, 2011. 320,000 tested, 6.9% active. P. falciparum luciferase reporter growth, 96 h. Potency, µM (top dose mostly 28.7 µM), without a hit: top-dose activity change, negative = inhibition, actives largely listed as inhibitors; active = well fitted inhibition curve with a large enough effect; inconclusive = small, poorly fitted or top-dose-only effect, or another doubt; inactive = no such curve, though single readings can be large or run the other way; note: potency is the fitted concentration of half-maximal effect; % is set by controls: 0 for no effect and ±100 for the full control effect
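Compounds incubated with erythrocytes infected by luciferase-expressing P. falciparum (2% hematocrit, 0.05% parasitemia final) for 96 hours, 37 C in 5% CO2. Growth inhibition scored as decreased luciferase luminescence.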
NS1 function inh – qHTS Assay for Inhibitors of Influenza NS1 Protein Function | Potency, µM (titrated, usually from 46.1 µM), without a hit: at the top dose activity, positive = more growth | AID 2326, 2010 | 270,000 tested, 0.4% active; note: potency is the fitted concentration of half-maximal effect; actives are rising curves; nearly all actives have a fitted effect of over 50% in size
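S. cerevisiae expressing influenza A NS1, grown in glucose, washed, then diluted 1:100 into pH 6.0 -URA galactose medium with 23 nl compound. Growth recovery read as OD600; NS1-free strain serves as control.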
Shiga toxin inh – A qHTS for Small Molecule Inhibitors of Shiga Toxin; Vero cells, Shiga toxin protein synthesis inhibition reporter; inhibition, % at 38.7 µM; 290,000 tested, 9.2% active; in the data active = inhibition mostly above about 28%, no sharp cut-off; inactive = mostly below about 43%; note: 0% is about no effect
Pf growth 48h – Primary qHTS for delayed death inhibitors of the malarial parasite plastid, 48 hour incubation | Potency, µM (doses to about 28.7 µM), for inactives: at the highest dose activity change, negative = inhibition, most hits filed as inhibitors | P. falciparum luciferase growth in erythrocytes, 48 h | 310,000 tested, 5.9% active | AID 504832, 2011; active = well fitted inhibition curve with a large enough effect; inconclusive = small, poorly fitted or top-dose-only effect, or another doubt; inactive = no such curve, though single readings can be large or run the other way; note: potency is the fitted concentration of half-maximal effect; % is set by controls: 0 for no effect and ±100 for the full control effect
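Luminescence readout; reporter = integrated firefly luciferase in P. falciparum. RBC culture at 2% hematocrit, 0.1% parasitemia final, 37 C/5% CO2; decreased signal taken as growth inhibition.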
SARS PLP yeast – qHTS of Yeast-based Assay for SARS-CoV PLP. S. cerevisiae expressing SARS-CoV PLpro, growth rescue. Potency, µM (highest dose often 32.9 µM), for inactives: at the highest dose activity, positive = growth rescue, actives largely listed as activators. 330,000 tested, 0.19% active. AID 485353, 2010; note: potency is the fitted concentration of half-maximal effect; 0% is about no effect; nearly all actives have a fitted effect of over 55% in size
Active calls of the source: *; ? = inconclusive; . = not tested or not shown; ! = not active in a repeat; [ ] = remark or other dose. Rows were chosen to be rich in hits. Some 21% of all compounds tested hit in one or more screens of this group. Unless noted, calls come from the whole dose curve.

SMILES	Cycloheximide cs	Pf growth 96h	NS1 function inh	Shiga toxin inh	Pf growth 48h	SARS PLP yeast
COC(=O)C1=C(C)N(Cc2ccccc2)C(=NCC2CC2)N[C@H]1c1ccccc1	-3	24%	-2%	-6	9.3µM*!	-7%
COc1cccc(C(=O)NCc2cn3ccsc3n2)c1	16*	22%	3%	9	18%	1%
CCOCC(=O)N1CCc2ccccc21	1	.	-1%	17	13%	6%
Cn1ncc(Cl)c1C(=O)N1CCN(C23CC4CC(CC(C4)C2)C3)CC1	7	13%	19%	-3	16%	-3%
CN(Cc1ccccc1)C(=O)N1CCOCC1	2	51%	8%	-4	64%	-1%
Cc1ncoc1C(=O)N1CCc2c([nH]c3ccccc23)C1c1ccccc1F (stereo not given)	1	-48%	0%	2	?	0%
Cc1noc(C)c1COc1cccc(C(=O)Nc2ccc(OCc3ccccc3)cc2)c1	12*	-20%	-3%	27	-3%	0%
CCC(=O)N1CCc2cc(Br)cc(S(=O)(=O)NCc3ccccc3OC)c21	-3	?	10%	-13	6%	-1%
Cc1ccc(Nc2nc(N3CCOCC3)c3ccccc3n2)cc1	6	10µM*	-108%	-17	.	-21%
CC(=O)Nc1cccc(NS(=O)(=O)c2ccccc2[N+](=O)[O-])c1	1	7%	2%	-19	25%	1%
Clc1cccc(-c2nc(-c3ccccn3)no2)c1	16	7.4µM*	-15%	16	-79%	-6%
CCN(CCn1cccn1)Cc1cn[nH]c1-c1cccc2ccccc12	-2	3%	1%	7	-19%	0%
Cc1ccc(SCC(=O)NNC(=O)c2cncc(Br)c2)cc1	.	.	.	.	.	-18%
CCc1cccc(CC)c1NC(=O)NC1CCCCC1	-2	75%	-3%	6	2%	-11%
CCOc1cc(/C=C2/C(=O)ON=C2C)ccc1O	-4	0.093µM*	4%	-4	12%[0.00184 µM]	2%
O=C(CNC(=O)c1sc2ccccc2c1Cl)NCc1ccccc1	7	44%	3%	35	55%	?
NNC(=O)COc1cccc2cccnc12	-3	-3%	-2%	-9	-10%	25%
Cc1nn(C2CCCO2)c(=O)nc1N (stereo not given)	1	-24%[5.75 µM]	.	37	17%	1%
CCC(CC)c1nnc(NC(=O)c2cc(C(=O)OC)cc([N+](=O)[O-])c2)s1	-2	?	7%	-7	3%	15%
Cc1ccc(C(=O)N/N=C\c2cccc(OC(=O)c3cccc(F)c3)c2)cn1	20*	-1%	-2%	43*	14%	-1%
O=c1[nH]c2ccccc2nc1CCc1ccccc1	24*	96%	.	71*	52%	-4%
CC1Cc2ccccc2N1C(=O)CCS(=O)(=O)c1cccs1 (stereo not given)	33*	?	-49%	60*	0%	0%
O=C(/C=C/c1ccc2c(c1)OCO2)Nc1nc(-c2ccc(F)cc2)cs1	2	?	15%	-2	12%	9%
CCCOc1ccc(NC(=O)CC2C(=O)N(CC)C(=S)N2CCCN2CCN(Cc3ccccc3)CC2)cc1 (stereo not given)	-7	4.1µM*	.	-14	?	-10%
[O-][n+]1c2c(nn1-c1ccccc1)/C(=N/O)CCC2	2	?	5%	-4	10%	-1%
SMILES	Cycloheximide cs	Pf growth 96h	NS1 function inh	Shiga toxin inh	Pf growth 48h	SARS PLP yeast
COC(=O)c1nc2ccc(N3CCOCC3)cc2c(C)c1C(=O)OC	22	385%	.	57*	180%	-4%
COc1ccccc1N1CCN(C(=O)CN(C)S(=O)(=O)c2cc(C)ccc2OC)CC1	0	-12%	-5%	-9	-29%	-1%
CC(C)(C)OC(=O)n1cc(CCO)c2ccccc21	.	?	.	.	?	0%
Cc1ccc(N2C(=O)NC(NC(=O)C(C)(C)C)(C(F)(F)F)C2=O)cc1 (stereo not given)	1	-1%	11%	-2	2%	8%
O=C(Nc1cccc([N+](=O)[O-])c1)C1CCN(C(=O)Cc2ccccc2)CC1	1	55%	2%	-8	?	-2%
COc1cc(OC)cc(-c2c(-c3cccs3)c3cc(-c4ccc(OC)c(F)c4)ccc3n2C)c1	.	?	.	.	?	-8%
CCOC(=O)c1c(-c2ccc(C)cc2)csc1NC1=NS(=O)(=O)c2ccccc21	-3	-27%	1%	-11	17%	3%
O=C(Nc1cccc(F)c1)NC1CCCCC1	32*	-15%[5.75 µM]	-20%	96*	111%	-10%
COc1ccc(C(=O)C(OC(=O)c2ccccc2Cl)c2ccccc2)cc1 (stereo not given)	28*	?	3%	83*	71%	-4%
CN(C1CCCCC1)S(=O)(=O)Cc1ccccc1	-5	.	-8%	18	12%	-1%
Cc1ccc(NC(=O)c2ccc(C)cc2)cc1	.	163%	.	.	129%	4%
CN[C@H](CC(C)C)C(=O)N[C@H]1C(=O)N[C@@H](CC(N)=O)C(=O)N[C@H]2C(=O)N[C@H]3C(=O)N[C@H](C(=O)N[C@H](C(=O)O)c4cc(O)cc(O)c4-c4cc3ccc4O)[C@H](O)c3ccc(c(Cl)c3)Oc3cc2cc(c3O[C@@H]2O[C@H](CO)[C@@H](O)[C@H](O)[C@H]2O[C@H]2C[C@](C)(N)[C@H](O)[C@H](C)O2)Oc2ccc(cc2Cl)[C@H]1O	.	.	-12%	.	.	.
O=C1CN(C(=O)COC(=O)c2cccc(OCc3ccccc3)c2)c2ccccc2N1	8	?	-38%	20	?	11%
CC1(C)C2CCC1(CS(=O)(=O)NCc1ccc(C(F)(F)F)cc1)C(=O)C2 (stereo not given)	-4	10%	7%	-3	1%[0.00184 µM]	-1%
O=C1CN(C(=O)CCCc2c[nH]c3ccccc23)c2ccccc2N1	8	.	?	2	9.3µM*	2%
O=C(CSC(=S)N1CCSCC1)c1ccccc1	27*	147%	.	93*	440%	3%
CCOC(=O)c1[nH]cnc1C(=O)NC(C)C	-3	?	-1%	-5	10%	9%
CCCNS(=O)(=O)c1ccc(NC(=O)c2ccccn2)cc1	29	10µM*	0%	92*	77%	-1%
O=C(Cn1nnc2ccccc2c1=O)N[C@H](C(=O)O)c1ccccc1	-2	14%	5%	-15	-3%	2%
CC(=O)c1c(C)[nH]c(C(=O)NC2CCCCC2)c1C	16*	-4%	-5%	16	0%	-1%
Cc1ccccc1CC(=O)NCC1CCCCC1	5	12µM*	13%	19	-2%	-2%
CCCCNC(=S)N1CCN(c2ccc(C(C)=O)cc2)CC1	5	?	3%	7	?	-2%
O=C(O)c1ccccc1Nc1ccc([N+](=O)[O-])cc1	27*	?	-55%	32	41%	-12%
